The source of these data is PubChem BioAssay AID624416 (The Scripps Research Institute Molecular Screening Center, 2012).

The whole screen tested about 360,000 compounds, of which about 1,500 (0.42%) were called active. The sample as a whole holds a higher share of actives than the screen did. Values without a mark were called inactive. Cut-off read from the data, not from the text of the source: active = inhibition above about 8.5%; inactive = the rest.

For this assay, the system named is HIV-1 gp120 / PG9 antibody interaction. As to the kind of experiment: binders of HIV-1 gp120 antibody PG9, primary screen, biochemical, TR-FRET (AID 624416). To be noted: TR-FRET gp120-PG9 antibody binding; at 6.7 µM; stronger effect = higher value. A general note: Time-resolved FRET reads energy transfer from a long-lived donor to a nearby acceptor.
Broadly, the inhibition is the change of the read-out against control, counted positive when it falls. Regarding `COCCCNc1nc2c(-c3cccc(C)c3)nnn2c2ccc(Cl)cc12`, the inhibition was 10.3% (active).

For the compound `CCc1ccccc1OCC(=O)Nc1ccc2c(c1)OCCO2`, the inhibition was -0.52%.

For `Cc1nc(NC(=O)CCC(=O)O)sc1C(=O)N(C)C`, the inhibition was 0.5%.

As to `COC(=O)[C@]1(Cc2ccccc2)NC=C(C(=O)c2ccccc2)[C@@H]1c1cccc(OC)c1`, the inhibition is -1.25%.

As to `N#C/C=C1\Sc2ccccc2C(=O)N1CC(=O)N1CCN(S(=O)(=O)c2ccccc2)CC1`, the inhibition was 16.5% (active).

Regarding `CCOc1ccc(C2/C(=C(/O)c3ccc4c(c3)CC(C)O4)C(=O)C(=O)N2CCCn2ccnc2)cc1` (stereo not given), the inhibition is 1.05%.

On to `O=C(NCc1ccc(Cl)cc1)c1cc(=O)nc2sc(-c3ccccc3)nn12`, for which the inhibition was -2.19%.

Take `O=C(CSc1nc(C2CC2)nc2ccccc12)Nc1ccc2c(c1)OCCO2`: the inhibition was -1.48%.

With `COCCNc1nc(Nc2ccccc2Cl)c2sc(-c3ccccc3)cc2n1`, the inhibition is 1.58%.

For `Cc1cc(C)cc(NC(=O)C2CCCN(S(=O)(=O)c3ccc4[nH]c(=O)ccc4c3)C2)c1` (stereo not given), the inhibition was 11.4% (active).

With `O=C(NCc1ccc(Cl)cc1)c1cc2c(nc3sccn32)s1`, the inhibition was 28.4% (active).

For `CCCCNC(=O)CSc1nccn1Cc1ccccc1`, the inhibition was 2.29%.

Take `Cc1nc(-c2ccccc2)sc1-c1nnc(C2CC2)o1`: the inhibition is -1.07%.

As for `C=CCn1c(=NC(=O)c2ccc(S(=O)(=O)N3CCCC3)cc2)sc2cc(NC(C)=O)ccc21`, the inhibition was 13% (active).

For the compound `Cc1nn(C)cc1CNC(=O)Nc1ccc(Cl)cc1`, the inhibition was -1.07%.

On to `COc1ccc(C2/C(=C(/O)c3ccc4c(c3)CC(C)O4)C(=O)C(=O)N2Cc2ccncc2)cc1` (stereo not given), for which the inhibition was 2.5%.

As to `O=C(C(=O)N1CCC(CNC(=O)c2cccnc2Cl)CC1)c1cccs1`, the inhibition was -0.43%.

As for `CC1(C)Cc2ccccc2/C(=C/C(=O)c2ccccc2)N1`, the inhibition was 0.12%.

For `O=C(NCc1ccccc1)[C@H]1CCCN1C(=O)[C@H]1CCCN1C(=O)c1cc(F)cc(F)c1`, the inhibition is -2.57%.

As for `OC(c1nnc(-c2ccccc2)o1)c1cccs1` (stereo not given), the inhibition was -1.12%.

As to `COc1cc(OC)cc(C(=O)NCCSCc2ccc(Cl)cc2)c1`, the inhibition was -1.65%.

Regarding `CCc1ccc(C2=CC(=O)CC(C)(C)C2=O)cc1`, the inhibition is -0.98%.

On to `Cc1cc2c(nc1C)CCCN2C`, for which the inhibition was -1.95%.

Take `O=C1COc2ccc(C(=O)COC(=O)c3ccccc3Cl)cc2N1`: the inhibition is 28.2% (active).

Regarding `COc1ccc(NC(=O)CSc2nnc(Cc3ccccc3)c(=O)n2N)cc1`, the inhibition was -0.48%.

As for `NNc1nc2c(Cl)cccc2s1`, the inhibition was -3.22%.

Consider `CN1C(=O)C2CC(O)C(SC3CC4C(=O)N(C)C(=O)C4CC3O)CC2C1=O` (stereo not given), for which the inhibition was 0.46%.

In the case of `O=C(N[C@H](C(=O)N1CCC[C@H]1C(=O)NCCc1ccccc1Cl)c1ccccc1)c1ccccc1`, the inhibition was 1.57%.

With `C[C@H](O)[C@@H]1CN2CCc3ccc(-c4ccc5c(c4)OCO5)cc3[C@@H]2C[C@@H]1N(C)C(=O)C1CCCCC1`, the inhibition is 2.47%.

`O=C(COc1ccc2c3c(c(=O)oc2c1)CCCC3)NCC(O)c1ccccc1` (stereo not given): the inhibition is 0.6%.

Consider `O=C(Nc1c(Cl)c(C2CC2)nn1-c1ccccc1)C(Cl)(Cl)Cl`, for which the inhibition is 0.67%.

Regarding `CCn1nnc2cc(C(=O)Nc3ccc(C(=O)OC(C)C)cc3)ccc21`, the inhibition was 20.3% (active).

As for `CCc1ccc(NC(=O)CSc2nnc(-c3cnccn3)n2Cc2ccco2)cc1`, the inhibition is 14.2% (active).

Consider `CC(C)(C)C(c1nc2ccccc2[nH]1)n1c(Cc2csc3ccccc23)nc2ccccc21` (stereo not given), for which the inhibition was 3.67%.

On to `O=C(COC(=O)Cn1cnc2ccccc21)Nc1cccc2c1C(=O)c1ccccc1C2=O`, for which the inhibition was -1.23%.

Take `CN1CCc2nc(SC(C(=O)O)c3ccccc3)c(C#N)c(-c3cccs3)c2C1` (stereo not given): the inhibition is 1.9%.

For the compound `CCc1c(-c2ccccc2)nc(N)c(C#N)c1-c1cccs1`, the inhibition was -2.39%.

With `O=C1C(=O)N(CCN2CCOCC2)C(c2cccc(Cl)c2)/C1=C(/O)c1ccc2c(c1)OCO2` (stereo not given), the inhibition was 30.6% (active).

For `Cc1cc(OC(=O)NCCc2ccc(F)cc2)ccc1F`, the inhibition was 0.4%.

Take `CN[C@H]1C[C@H]2c3[nH]c4c(-c5ccccc5)cccc4c3CCN2C(=O)[C@H]1[C@H](C)O`: the inhibition is -0.87%.

For the compound `Nc1nc2c(ncn2[C@@H]2O[C@H](C(=O)N[C@H](Cc3ccccc3)C(=O)NCC3CCCCC3)[C@@H](O)[C@H]2O)c(=O)[nH]1`, the inhibition is -1.03%.

Take `CN1C(=O)C(Br)(Br)CC1c1cccnc1` (stereo not given): the inhibition was -0.49%.

For `CC(C)CNc1cccc2c1S(=O)(=O)N[C@H](CC(C)C)CO2`, the inhibition was -0.01%.

Take `COc1ccc(-c2c(C)nn3c(N4CCC(C(=O)N5CCCCC5)CC4)cc(C)nc23)cc1OC`: the inhibition is 30.3% (active).

Turning to `Cc1ccc(-c2cc(C(=O)NCc3cn(C)nc3C)c3cc(Br)ccc3n2)cc1`, the inhibition was 11.4% (active).

As for `COc1cccc(-c2ccc(C#N)c(SCC(=O)NCCc3ccc(Cl)cc3)n2)c1`, the inhibition was 14.1% (active).

Take `Cc1ccc2nc(-c3ccc(CN4CCC(n5cc(-c6ccccc6)[nH]c5=O)CC4)cc3)c(-c3ccccc3)nc2c1`: the inhibition was -0.32%.

Turning to `C[C@H]1CN([C@@H](C)CO)C(=O)CCCn2nncc2CO[C@@H]1CN(C)C(=O)Nc1ccc(N2CCN(C)CC2)cc1`, the inhibition is -0.47%.

`Cn1c(SCC(=O)Nc2ccc(Br)cc2F)nnc1-c1ccco1`: the inhibition was 2.43%.

As to `Nc1ncnc2c1ncn2[C@@H]1O[C@H](C(=O)N[C@@H](CCc2ccccc2)C(=O)N2CCCN(Cc3cccs3)CC2)[C@@H](O)[C@H]1O`, the inhibition was 0.34%.

In the case of `N#Cc1c(N)nc2c3c(sc(=N)c2c1N)NC(=O)CC3c1ccccc1Cl` (stereo not given), the inhibition was 36.3% (active).

As to `CCOC(=O)c1c(C)[nH]c(C(=O)OCC(=O)c2ccc(OC)cc2OC)c1C`, the inhibition is 9.16% (active).

On to `COC(=O)C1=C(C)N(Cc2cccc(C(F)(F)F)c2)C(=NCc2cccc(C(F)(F)F)c2)NC1c1ccccc1C(F)(F)F` (stereo not given), for which the inhibition was -0.87%.

As to `Cc1ccccc1OCC(=O)Nc1nc(C)c(C(=O)N(C)C)s1`, the inhibition was 0.64%.

With `O=c1[nH]c(-c2ccccc2)cn1C1CCN(Cc2ccc(-c3nc4ccc(F)cc4nc3-c3ccccc3)cc2)CC1`, the inhibition was 1.31%.

As to `CCOC(=O)c1c(C)[nH]c(C(=O)COc2ccc3c(c2)OCO3)c1C`, the inhibition is 3.13%.

Regarding `COCc1cc(C)nc(SCC(=O)Nc2cccc(C)c2)c1C#N`, the inhibition is -0.32%.

For `CC(C)(C)c1ccc(S(=O)(=O)NCC2CCN(C(=O)C(=O)c3cc4ccccc4o3)CC2)cc1`, the inhibition was -1.81%.

Turning to `S=c1[nH]c2ccccc2c2ccccc12`, the inhibition was 41.9% (active).

Take `CCCN1C(=O)c2[nH]nc(-c3ccccc3)c2C1c1ccccc1` (stereo not given): the inhibition was -1.03%.

For `CCn1c(CNC(=O)c2ccco2)nnc1SCC(=O)Nc1cccc(F)c1`, the inhibition is -1.17%.

With `O=C1C(=O)N(CCN2CCOCC2)C(c2ccccn2)/C1=C(/O)c1ccc(Cl)cc1` (stereo not given), the inhibition was 0.67%.

For the compound `CC(=O)C1=C(C)N(Cc2ccccc2)C(=S)NC1c1cccc(Br)c1` (stereo not given), the inhibition is -1.42%.

On to `COC(=O)[C@]12C[C@H](CC(=O)NCc3ccc(C)o3)C(=O)N(CCC3=CCCCC3)C1=C[C@H](C(C)(C)C)O[C@@H]2C`, for which the inhibition was -1.11%.

For the compound `Nc1ccc(-c2nnc(-c3ccc(-c4ccccc4)cc3)o2)cc1`, the inhibition is 9.48% (active).

As to `Cc1ccc(-n2c(SCC(=O)N3CCC(C(=O)O)CC3)nc3ccccc3c2=O)cc1C`, the inhibition was -0.77%.

For `COC(=O)C1=C(C)NC(=S)NC1c1ccc(OC)cc1` (stereo not given), the inhibition is -0.48%.

With `Cc1ccc(C(=O)NCC(=O)OCc2nnc(-c3ccccc3)o2)cc1`, the inhibition is 1.54%.

Turning to `Cc1nc2cc(NC(=O)CSc3nc4c(C)cccc4cc3C#N)ccc2s1`, the inhibition was 16% (active).

Take `Cc1cc(C(F)(F)F)nc(SCC(=O)Nc2nccs2)n1`: the inhibition is 0.14%.

Take `C[C@@H]1ON(C)[C@H]2C[C@H]3c4cc(N5CCOCC5)ccc4CCN3C[C@@H]12`: the inhibition was -1.04%.

Regarding `CCCCNC(=O)c1c[nH]c2ccc(S(=O)(=O)Nc3ccc(OCC)cc3)cc2c1=O`, the inhibition is 2.91%.

For the compound `COc1ccccc1-c1ccc([C@@H]2C[C@H]3[C@H](CON3C)CN2S(=O)(=O)c2cc(Cl)cc(Cl)c2)cc1`, the inhibition is -0.23%.

On to `COC(=O)[C@]12C[C@H](CC(=O)NCCC(C)C)C(=O)N(CCc3ccc(OC)c(OC)c3)C1=C[C@H](C(C)(C)C)O[C@@H]2C`, for which the inhibition is 0.69%.

As to `CC(=O)c1cc(C#N)c(SCC(=O)Nc2nccs2)nc1C`, the inhibition is 15.3% (active).

As for `CCCc1nc(SCC(=O)Nc2ccc(S(=O)(=O)N(C)C)cc2)c2ccccc2n1`, the inhibition is 27% (active).

Consider `CCOC(=O)c1ccc(NC(=O)Cn2cnc3cc(C)c(C)cc32)cc1`, for which the inhibition was -1.34%.

In the case of `Cc1cc(C#N)c(SCC(N)=O)nc1-c1ccc(F)cc1`, the inhibition is -0.54%.

As for `CSc1nnc(SCc2nc3sc(C(=O)O)c(C)c3c(=O)[nH]2)s1`, the inhibition was -1.42%.

With `COC(=O)C1=C(C)N(Cc2ccc(C(F)(F)F)cc2)C(=NCc2ccccc2)NC1c1ccccc1C(F)(F)F` (stereo not given), the inhibition is -0.97%.

On to `COC(=O)c1ccc(NC(=S)NN2CCOCC2)cc1`, for which the inhibition is -2.64%.

For the compound `Cc1ccc(NC(=O)N2c3ccccc3SC2c2ccco2)c(C)c1` (stereo not given), the inhibition is 0.01%.

As to `Cc1cc(NCCc2c[nH]c3ccccc23)ccc1Oc1cccnc1`, the inhibition was 0.39%.

With `Nc1ncnc2c1ncn2[C@@H]1O[C@H](C(=O)N[C@@H](CCc2ccccc2)C(=O)NCC(=O)N2CCOCC2)[C@@H](O)[C@H]1O`, the inhibition is -1.35%.

For the compound `COc1ccc(-n2nnnc2SCC(=O)NCc2cccs2)cc1`, the inhibition was 0.22%.

`N#Cc1ccccc1NC(=O)c1cccc(COc2ccc(Cl)cc2Cl)c1`: the inhibition was 19.9% (active).

With `CCCCNC(=O)CSc1nc2n[nH]c(C)c2c(=N)n1-c1cccc(Cl)c1C`, the inhibition is 20.8% (active).

`COC(=O)C1=C(C)N(Cc2cccc(C(F)(F)F)c2)C(=NCc2ccccc2)NC1c1ccccc1C(F)(F)F` (stereo not given): the inhibition was 0.63%.

For `COc1ccc(CNC(=O)c2cc(C(=O)C3CC3)c[nH]2)cc1`, the inhibition was -0.91%.

With `CCCn1c(N)c(C(=O)CSc2nc3ccccc3c(=O)n2-c2ccc(OC)cc2)c(=O)[nH]c1=O`, the inhibition was -1.09%.

Regarding `Cc1cccc(Nc2nc3c(S(=O)(=O)c4ccccc4)nnn3c3ccccc23)c1C`, the inhibition was 16.5% (active).

Consider `Cc1ccc(-n2nc(-c3ccco3)cc2C(=O)NCc2cccnc2)cc1`, for which the inhibition is 1.7%.

On to `COC(=O)c1c(-c2ccc(OC)cc2)c2c(c3c4cc(OC)ccc4n(S(=O)(=O)c4ccc(F)cc4)c13)C(=O)N(C)C2`, for which the inhibition was 1.03%.

As for `COc1ccc(CCNC(=O)CSc2nc(-c3ccc(OC)c(OC)c3)ccc2C#N)cc1`, the inhibition was 16% (active).

For `C=CCOc1cccc(C2C(C(=O)c3ccc(C)o3)=C(O)C(=O)N2CCN2CCOCC2)c1` (stereo not given), the inhibition was 2.96%.

Regarding `COC(=O)Cc1nnn2c1[C@H](C)[C@H](c1ccccc1Br)OCC2`, the inhibition is 1.33%.

Turning to `COc1ccc(-c2ccccc2C2Cc3nnccc3CN2C(=O)Nc2ccccc2)cc1` (stereo not given), the inhibition is -1.16%.

Take `O=C(CCC1CCCC1)N=C1SC2CS(=O)(=O)CC2N1Cc1ccccc1` (stereo not given): the inhibition was 0.63%.

In the case of `CCOC(=O)c1cccc(NC(=O)CCn2nnc3ccccc32)c1`, the inhibition was 1.35%.

Take `Cc1cc(N2CCN(C(=O)OC(C)(C)C)C[C@H]2C)ccc1N1CCN(Cc2ccccc2)[C@H](C)C1`: the inhibition was -1.9%.
